# Results: paper PMC7862700, “An all-to-all approach to the identification of sequence-specific readers for epigenetic DNA modifications on cytosine”
# Experiments:
# Test in all cases: DAPPL (digital affinity profiling via proximity ligation, sequencing); 10 mM Tris-HCl pH 7.5, 50 mM NaCl, 1 mM DTT, 4% glycerol, room temperature, 30 min; GST-TFs on glutathione beads, 16-mer random dsDNA library, 0.1% formaldehyde crosslink after washing; high values mean tight binding
# Settings in all cases: protein: recombinant; tags: N-terminal GST; dsDNA, one strand shown
# [1] = molecular target: T1, FLI1 (Homo sapiens, UniProt Q01543 1-452)
# T1 sequence: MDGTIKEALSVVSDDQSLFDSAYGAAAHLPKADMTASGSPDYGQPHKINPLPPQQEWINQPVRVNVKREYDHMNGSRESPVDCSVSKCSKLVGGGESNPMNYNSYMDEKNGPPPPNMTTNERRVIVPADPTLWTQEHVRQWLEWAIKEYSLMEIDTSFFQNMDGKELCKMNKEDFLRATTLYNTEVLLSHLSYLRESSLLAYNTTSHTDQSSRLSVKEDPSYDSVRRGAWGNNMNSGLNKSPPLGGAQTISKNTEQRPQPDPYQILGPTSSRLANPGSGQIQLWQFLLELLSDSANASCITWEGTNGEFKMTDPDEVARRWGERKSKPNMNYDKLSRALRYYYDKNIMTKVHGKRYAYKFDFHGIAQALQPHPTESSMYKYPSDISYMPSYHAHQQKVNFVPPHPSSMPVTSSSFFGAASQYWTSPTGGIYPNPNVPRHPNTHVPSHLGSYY
# Procedure, shortened: (§1)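 Binding signal is defined as a hexamer's read frequency for one factor over its frequency for the tag-only sample. To obtain reads, GST-fused human transcription factors were expressed in yeast, captured on glutathione beads, barcoded with DNA and pooled with that sample. Pools met 200 nmole of a 16-mer random double-stranded DNA library in Tris/NaCl/DTT/glycerol buffer for 30 min at room temperature before washing, 0.1% formaldehyde crosslinking, proximity ligation (BsaI/T4 ligase, 1 h, 37 °C), PCR and Illumina NextSeq500 sequencing.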
# [2] = molecular target: T2, ELK1 (Homo sapiens, UniProt P19419 1-428)
# T2 sequence: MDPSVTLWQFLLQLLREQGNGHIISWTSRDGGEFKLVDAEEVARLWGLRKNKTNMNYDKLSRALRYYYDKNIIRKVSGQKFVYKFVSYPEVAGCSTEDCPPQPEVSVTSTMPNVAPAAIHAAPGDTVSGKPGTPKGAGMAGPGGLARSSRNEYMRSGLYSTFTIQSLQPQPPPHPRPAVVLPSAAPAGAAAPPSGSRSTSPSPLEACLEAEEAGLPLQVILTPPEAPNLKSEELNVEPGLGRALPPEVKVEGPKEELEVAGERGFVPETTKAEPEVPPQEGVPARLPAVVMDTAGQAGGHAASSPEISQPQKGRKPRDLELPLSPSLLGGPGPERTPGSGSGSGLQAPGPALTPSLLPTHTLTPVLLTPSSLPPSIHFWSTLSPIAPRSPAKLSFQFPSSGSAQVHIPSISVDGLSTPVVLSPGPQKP
# Procedure, shortened: as §1
# [3] = molecular target: T3, GABPA (Homo sapiens, UniProt Q06546 1-454)
# T3 sequence: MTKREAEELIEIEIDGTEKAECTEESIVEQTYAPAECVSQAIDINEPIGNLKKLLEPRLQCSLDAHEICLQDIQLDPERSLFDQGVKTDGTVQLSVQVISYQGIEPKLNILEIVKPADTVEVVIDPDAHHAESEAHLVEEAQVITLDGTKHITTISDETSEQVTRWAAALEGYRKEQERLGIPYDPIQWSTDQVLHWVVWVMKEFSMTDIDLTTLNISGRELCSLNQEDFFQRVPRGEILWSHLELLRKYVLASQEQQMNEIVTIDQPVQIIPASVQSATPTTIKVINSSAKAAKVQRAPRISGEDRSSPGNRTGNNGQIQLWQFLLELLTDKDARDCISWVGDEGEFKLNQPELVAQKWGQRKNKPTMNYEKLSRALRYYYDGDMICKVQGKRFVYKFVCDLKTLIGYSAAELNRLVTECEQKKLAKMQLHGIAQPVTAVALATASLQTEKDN
# Procedure, shortened: as §1
# [4] = molecular target: T4, ERG (Homo sapiens, UniProt P11308 1-479)
# T4 sequence: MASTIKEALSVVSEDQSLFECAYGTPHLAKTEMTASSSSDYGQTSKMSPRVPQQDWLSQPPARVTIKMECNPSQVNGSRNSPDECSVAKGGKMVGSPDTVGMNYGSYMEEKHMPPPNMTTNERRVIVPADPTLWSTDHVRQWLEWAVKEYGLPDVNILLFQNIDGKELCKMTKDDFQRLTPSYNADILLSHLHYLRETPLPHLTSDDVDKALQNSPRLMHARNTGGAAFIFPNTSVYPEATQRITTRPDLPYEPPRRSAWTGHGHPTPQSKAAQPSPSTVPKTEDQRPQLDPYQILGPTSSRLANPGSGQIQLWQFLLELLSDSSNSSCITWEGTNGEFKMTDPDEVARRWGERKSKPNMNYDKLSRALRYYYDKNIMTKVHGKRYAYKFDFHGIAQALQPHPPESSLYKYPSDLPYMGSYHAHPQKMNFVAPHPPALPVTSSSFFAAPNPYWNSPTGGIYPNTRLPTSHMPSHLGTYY
# Procedure, shortened: as §1
# [5] = molecular target: ELF1 (Homo sapiens, UniProt P32519 1-619)
# Procedure, shortened: as §1
# [6] = molecular target: T5, EHF (Homo sapiens, UniProt Q9NZC4 1-300)
# T5 sequence: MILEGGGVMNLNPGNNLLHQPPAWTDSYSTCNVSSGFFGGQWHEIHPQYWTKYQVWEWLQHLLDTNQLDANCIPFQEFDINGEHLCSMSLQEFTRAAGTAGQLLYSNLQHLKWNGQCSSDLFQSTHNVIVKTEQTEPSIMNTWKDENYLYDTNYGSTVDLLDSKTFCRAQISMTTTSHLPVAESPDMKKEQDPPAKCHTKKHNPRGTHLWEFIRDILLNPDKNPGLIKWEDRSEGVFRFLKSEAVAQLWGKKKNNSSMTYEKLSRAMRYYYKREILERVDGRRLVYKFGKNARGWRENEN
# Procedure, shortened: as §1
# [7] = molecular target: SPI1 (Homo sapiens, UniProt P17947 1-270)
# Procedure, shortened: as §1
# [8] = molecular target: T6, ELK3 (Homo sapiens, UniProt P41970 1-407)
# T6 sequence: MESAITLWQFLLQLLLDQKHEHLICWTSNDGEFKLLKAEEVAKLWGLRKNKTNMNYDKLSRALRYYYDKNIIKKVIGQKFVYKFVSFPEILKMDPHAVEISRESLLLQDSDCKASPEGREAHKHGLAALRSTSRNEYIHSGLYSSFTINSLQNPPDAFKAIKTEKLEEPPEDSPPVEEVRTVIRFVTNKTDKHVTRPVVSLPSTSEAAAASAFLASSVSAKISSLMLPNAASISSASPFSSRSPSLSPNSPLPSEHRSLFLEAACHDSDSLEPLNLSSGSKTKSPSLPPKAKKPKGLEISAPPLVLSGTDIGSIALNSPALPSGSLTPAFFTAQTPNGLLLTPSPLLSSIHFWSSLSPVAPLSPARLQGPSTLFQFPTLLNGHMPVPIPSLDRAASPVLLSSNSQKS
# Procedure, shortened: as §1
# [9] = molecular target: SPIB (Homo sapiens, UniProt Q01892 1-262)
# Procedure, shortened: as §1
# Chain of ELF1 (P32519 whole entry): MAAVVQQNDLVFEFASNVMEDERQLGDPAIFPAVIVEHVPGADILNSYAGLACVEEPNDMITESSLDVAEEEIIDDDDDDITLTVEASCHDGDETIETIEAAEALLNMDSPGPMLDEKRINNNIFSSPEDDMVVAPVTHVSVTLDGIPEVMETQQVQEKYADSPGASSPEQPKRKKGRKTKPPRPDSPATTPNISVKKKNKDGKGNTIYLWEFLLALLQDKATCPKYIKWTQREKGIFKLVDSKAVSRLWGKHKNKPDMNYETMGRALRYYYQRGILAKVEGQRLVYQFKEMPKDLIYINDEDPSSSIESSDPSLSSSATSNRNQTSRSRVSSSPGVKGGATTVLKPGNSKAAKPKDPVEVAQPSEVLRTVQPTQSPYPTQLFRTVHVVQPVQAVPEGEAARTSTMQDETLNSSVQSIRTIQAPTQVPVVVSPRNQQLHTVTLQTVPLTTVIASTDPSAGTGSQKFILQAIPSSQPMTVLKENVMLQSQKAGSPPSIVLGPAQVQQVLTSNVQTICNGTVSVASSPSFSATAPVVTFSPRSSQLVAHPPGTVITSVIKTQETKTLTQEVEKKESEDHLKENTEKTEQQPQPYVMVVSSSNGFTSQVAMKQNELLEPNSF
# Chain of SPIB (Q01892 whole entry): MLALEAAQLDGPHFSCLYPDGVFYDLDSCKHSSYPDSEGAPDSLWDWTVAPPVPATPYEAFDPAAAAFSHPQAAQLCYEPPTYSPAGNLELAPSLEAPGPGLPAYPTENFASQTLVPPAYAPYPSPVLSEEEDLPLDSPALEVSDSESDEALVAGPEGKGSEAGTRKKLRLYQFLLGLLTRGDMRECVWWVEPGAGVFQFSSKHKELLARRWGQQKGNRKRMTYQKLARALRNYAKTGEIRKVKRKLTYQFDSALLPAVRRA
Sequence,binding signal [1],binding signal [2],binding signal [3],binding signal [4],binding signal [5],binding signal [6],binding signal [7],binding signal [8],binding signal [9]
TTACTG,"1.11 fold enrichment (6-mer frequency, TF over GST control)","1.12 fold enrichment (6-mer frequency, TF over GST control)","1.08 fold enrichment (6-mer frequency, TF over GST control)","1.14 fold enrichment (6-mer frequency, TF over GST control)","1.09 fold enrichment (6-mer frequency, TF over GST control)","1.18 fold enrichment (6-mer frequency, TF over GST control)","1.05 fold enrichment (6-mer frequency, TF over GST control)","1.03 fold enrichment (6-mer frequency, TF over GST control)",–
ACGACG,"1.15 fold enrichment (6-mer frequency, TF over GST control)","1.15 fold enrichment (6-mer frequency, TF over GST control)","1.22 fold enrichment (6-mer frequency, TF over GST control)","1.1 fold enrichment (6-mer frequency, TF over GST control)","1.09 fold enrichment (6-mer frequency, TF over GST control)","1.1 fold enrichment (6-mer frequency, TF over GST control)","1.11 fold enrichment (6-mer frequency, TF over GST control)","1.15 fold enrichment (6-mer frequency, TF over GST control)",–
AAGCAA,"1.03 fold enrichment (6-mer frequency, TF over GST control)","1.08 fold enrichment (6-mer frequency, TF over GST control)","1.07 fold enrichment (6-mer frequency, TF over GST control)","1.02 fold enrichment (6-mer frequency, TF over GST control)","1.06 fold enrichment (6-mer frequency, TF over GST control)","1.02 fold enrichment (6-mer frequency, TF over GST control)",–,–,"1.02 fold enrichment (6-mer frequency, TF over GST control)"
TGCTTA,"1.04 fold enrichment (6-mer frequency, TF over GST control)","1.06 fold enrichment (6-mer frequency, TF over GST control)","1.21 fold enrichment (6-mer frequency, TF over GST control)","1.15 fold enrichment (6-mer frequency, TF over GST control)","1.13 fold enrichment (6-mer frequency, TF over GST control)","1.08 fold enrichment (6-mer frequency, TF over GST control)",–,"1 fold enrichment (6-mer frequency, TF over GST control)","1.06 fold enrichment (6-mer frequency, TF over GST control)"
AAAGCT,"1.06 fold enrichment (6-mer frequency, TF over GST control)","1.09 fold enrichment (6-mer frequency, TF over GST control)","1.08 fold enrichment (6-mer frequency, TF over GST control)","1.08 fold enrichment (6-mer frequency, TF over GST control)","1.09 fold enrichment (6-mer frequency, TF over GST control)",–,"1.01 fold enrichment (6-mer frequency, TF over GST control)","1.01 fold enrichment (6-mer frequency, TF over GST control)","1.06 fold enrichment (6-mer frequency, TF over GST control)"
ATCTGA,"1.08 fold enrichment (6-mer frequency, TF over GST control)","1.08 fold enrichment (6-mer frequency, TF over GST control)","1.21 fold enrichment (6-mer frequency, TF over GST control)","1.07 fold enrichment (6-mer frequency, TF over GST control)","1.16 fold enrichment (6-mer frequency, TF over GST control)","1.17 fold enrichment (6-mer frequency, TF over GST control)",–,"1.2 fold enrichment (6-mer frequency, TF over GST control)","1.17 fold enrichment (6-mer frequency, TF over GST control)"
TCGCGC,"1.08 fold enrichment (6-mer frequency, TF over GST control)","1.04 fold enrichment (6-mer frequency, TF over GST control)","1.18 fold enrichment (6-mer frequency, TF over GST control)","1.08 fold enrichment (6-mer frequency, TF over GST control)","1.07 fold enrichment (6-mer frequency, TF over GST control)","1.13 fold enrichment (6-mer frequency, TF over GST control)",–,"1.03 fold enrichment (6-mer frequency, TF over GST control)","1.08 fold enrichment (6-mer frequency, TF over GST control)"
